Shown are actives, neighbours in structure and some others; about 11% of the full set was active somewhere.
JMJD2A Tudor inh: qHTS Assay for Inhibitors of JMJD2A-Tudor Domain | AID 504339, 2011 | Potency, µM (titrated, usually from 114 µM), most hits filed as inhibitors | Lysine-specific demethylase 4A (Homo sapiens), O75164 | AlphaScreen JMJD2A-Tudor / H3K4me3 peptide binding | actives 4.4% (n = 390,000); also: nearly all actives have a fitted effect of over 50% in size
HP1b chromo inh: HTS for Inhibitors of HP1-beta Chromodomain Interactions with Methylated Histone Tails; AlphaScreen HP1-beta / biotin-H3K9me3 peptide binding; Potency, µM (series often up to 114 µM), usual class: inhibitors; AID 540317, 2011; actives 0.56% (n = 390,000); also: nearly all actives have a fitted effect of over 70% in size
Target sequence (P83916 whole entry, looked up): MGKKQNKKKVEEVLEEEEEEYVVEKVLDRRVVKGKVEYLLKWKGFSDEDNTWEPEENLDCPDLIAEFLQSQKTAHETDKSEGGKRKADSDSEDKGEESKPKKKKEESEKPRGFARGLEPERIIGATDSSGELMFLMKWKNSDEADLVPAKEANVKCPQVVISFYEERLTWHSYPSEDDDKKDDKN
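Compound inhibition of the preformed complex between 50 nM HP1-beta and 50 nM biotinylated H3K9me3 peptide was read by AlphaScreen. Buffer was PBS pH 7.4 with 0.01% Tween-20. Incubations ran 30 min at room temperature, with 10 ug/mL donor/acceptor beads.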
L3MBTL1 block: qHTS Assay for the Inhibitors of L3MBTL1; Lethal(3)malignant brain tumor-like protein 1 (Homo sapiens), Q9Y468; AlphaScreen L3MBTL1–H3K9me1 peptide binding; Potency, µM (titrated, usually from 57.1 µM), hits mostly inhibitors; actives 0.66% (n = 230,000); AID 485360, 2010; also: nearly all actives have a fitted effect of over 60% in size
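AlphaScreen assay: L3MBTL1 (50 nM final) was preincubated 30 min at room temperature with biotinylated H3(1-15)K9me1 peptide (75 nM final), then 30 min with library compounds; streptavidin donor and nickel chelate acceptor beads (10 ug/mL final) added, 30 min dark.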
BAZ2B block: qHTS Assay for Inhibitors of BAZ2B | Potency, µM (doses to about 114 µM), most hits filed as inhibitors | AlphaScreen BAZ2B-H3K14Ac peptide displacement | actives 4.4% (n = 360,000) | Bromodomain adjacent to zinc finger domain protein 2B (Homo sapiens), Q9UIF8; also: nearly all actives have a fitted effect of over 60% in size
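Protein-peptide AlphaScreen: BAZ2B 50 nM, b-H3K14Ac 50 nM, 1x PBS pH 7.4 + 0.01% Tween-20. Preincubation 30 min RT; cpd 30 min RT (top 110 uM); beads 20 min RT, light-protected.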
G9a inh: qHTS Assay for Inhibitors of Histone Lysine Methyltransferase G9a; G9a H3K9 monomethylation, AlphaScreen, 2 h; Potency, µM (titrated, usually from 102 µM), most hits filed as inhibitors; actives 8.8% (n = 350,000); also: nearly all actives have a fitted effect of over 75% in size
Target sequence (Q96KQ7 913-1193 limits assumed): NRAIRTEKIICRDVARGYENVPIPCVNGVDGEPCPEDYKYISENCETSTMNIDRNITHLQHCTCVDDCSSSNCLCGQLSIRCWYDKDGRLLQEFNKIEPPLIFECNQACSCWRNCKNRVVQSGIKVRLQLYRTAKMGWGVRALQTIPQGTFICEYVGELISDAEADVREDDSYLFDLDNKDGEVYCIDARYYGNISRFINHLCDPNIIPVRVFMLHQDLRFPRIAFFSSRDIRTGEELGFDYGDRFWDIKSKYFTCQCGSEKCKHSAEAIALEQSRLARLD
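Chemiluminescent proximity detection of H3K9 monomethylation, read after 10 min bead incubation in the dark. Reaction: 20 nM G9a, 500 nM biotin-H3K9 peptide, 20 uM SAM cofactor, 2 h, room temperature, following 15 min enzyme-compound preincubation.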
Each line names hits and unclear results; the compound was inactive in the other large screens; ! = repeats disagree. Calls follow the shape of the dose curve; as a rule, active = well fitted inhibition curve with a large enough effect; inconclusive = small, poorly fitted or top-dose-only effect; inactive = no such curve, though single readings can be large or run the other way.

O=C(Cc1ccccc1)Nc1sc2c(c1C(=O)Nc1ccc(Cl)cc1)CCOC2	none (no result: HP1b chromo inh, L3MBTL1 block, BAZ2B block, G9a inh)
Cc1ccc(C(C)C)c(OCCNS(C)(=O)=O)c1	none (no result: L3MBTL1 block)
COc1ccc([N+](=O)[O-])cc1NS(=O)(=O)c1cccc(C(=O)O)c1	JMJD2A Tudor inh 32µM
O=C(CSc1nc2ccccc2o1)N/N=C/c1ccc(O)c(O)c1	JMJD2A Tudor inh 16µM, HP1b chromo inh inconclusive, BAZ2B block 45µM, G9a inh inconclusive (no result: L3MBTL1 block)
CN(Cc1nccn1C)C(=O)CC1C(=O)NCCN1Cc1ccc(F)cc1Cl (configuration not stated)	JMJD2A Tudor inh inconclusive, G9a inh 40µM (no result: L3MBTL1 block)
COc1cccc(C(c2sc3nc(-c4ccco4)nn3c2O)N2CCN(C)CC2)c1 (configuration not stated)	none (no result: L3MBTL1 block)
Cn1cccc1-c1nc2ccc(NC(=O)c3ccc([N+](=O)[O-])cc3)cc2[nH]1	G9a inh inconclusive (no result: L3MBTL1 block)
CCC(CC)C(=O)c1c[nH]c(C(=O)N2CCN(c3ccccc3)CC2)c1	none
CCOC(=O)c1noc2nc(C)n(Cc3cccc([N+](=O)[O-])c3)c(=O)c12	none (no result: L3MBTL1 block)
COc1cccc(/C=N/NC(=O)Cn2cnc3c2c(=O)n(C)c(=O)n3C)c1	JMJD2A Tudor inh 56µM (no result: G9a inh)
Cc1ccc(C2C(C(=O)c3cc4ccccc4o3)=C(O)C(=O)N2CCN2CCOCC2)o1 (configuration not stated)	JMJD2A Tudor inh 89µM, BAZ2B block inconclusive, G9a inh inconclusive
CCOc1cc(CNCc2cccnc2)ccc1OCC(=O)NC(C)(C)C	BAZ2B block inconclusive, G9a inh 50µM
CC(=O)c1c(C)[nH]c(C(=O)OCc2cccc(C)c2)c1C	BAZ2B block 50µM (no result: L3MBTL1 block)
O=C(O)CC(NS(=O)(=O)c1ccc(Cl)s1)c1ccccc1 (configuration not stated)	none (no result: L3MBTL1 block)
S=c1[nH]c(-c2ccc(Cl)cc2)cs1	JMJD2A Tudor inh inconclusive, L3MBTL1 block inconclusive, BAZ2B block 45µM, G9a inh 35µM
COc1ccc(-c2nc3scc(CCNS(=O)(=O)c4cccs4)n3n2)cc1	none (no result: L3MBTL1 block)
O=[N+]([O-])C1=CC=C2C(=NC3(CCCCC3)N2O)C1=NCCO	BAZ2B block 50.1µM, G9a inh inconclusive
CC1C/C(=N/Nc2nc3ccccc3[nH]2)CC(C)(C)C1 (configuration not stated)	JMJD2A Tudor inh inconclusive, BAZ2B block inconclusive
Cn1cnnc1SCC(=O)Nc1cccc(S(=O)(=O)N2CCOCC2)c1	none (no result: L3MBTL1 block)
CCN(CC)c1ccc(-c2nc(-c3ccco3)no2)cc1[N+](=O)[O-]	none (no result: L3MBTL1 block)
CC(C)(C)C1CCc2[nH]c3ccccc3c(=O)c2C1 (configuration not stated)	none
O=C(Nc1ccccc1)c1cccc(S(=O)(=O)N2CCCCC2)c1	G9a inh inconclusive
O=C(N/N=C/c1cccnc1)c1ccc(NC(=O)c2ccc(Cl)cc2)cc1	G9a inh 45µM (no result: L3MBTL1 block)
COc1ccc(C(=O)NCC(c2ccco2)N2CCc3ccccc32)cc1 (configuration not stated)	none
COc1cccc2c(SCC(=O)N/N=C/c3ccccc3)cc(C)nc12	none
COC(=O)CCc1c(C)[nH]c(C(=O)OCc2ccccc2)c1C	JMJD2A Tudor inh inconclusive, BAZ2B block 50µM, G9a inh inconclusive
CC(C)(C)CC(=O)Nc1nn[nH]n1	JMJD2A Tudor inh 56.2µM, BAZ2B block 79.4µM, G9a inh inconclusive
CCOC(=O)C1CCN(Cc2ccc(OC)cc2OC)CC1	JMJD2A Tudor inh 1.8µM, HP1b chromo inh inconclusive, BAZ2B block inconclusive, G9a inh inconclusive
O=C(CCN1C(=O)c2cccc([N+](=O)[O-])c2C1=O)Nc1nccs1	G9a inh 40µM
Cc1ccc2nc(Cl)c3cc(C(=O)N(C)C4CCCCC4)sc3c2c1	none (no result: L3MBTL1 block)
CCOc1ccc(OCCOCCOc2ccccc2Cl)cc1	none
COc1cc(/C=C/c2nc(C#N)c(N3CCN(C)CC3)o2)cc(OC)c1OC	none (no result: L3MBTL1 block)
Cn1nc(C(=O)NCc2ccc(F)cc2)c2c1-c1ccccc1SC2	JMJD2A Tudor inh 28µM, HP1b chromo inh inconclusive, BAZ2B block 10µM, G9a inh 14µM (no result: L3MBTL1 block)
N#C/C(C(=O)c1ccccc1)=C1/SC=C(N)N1c1ccccc1	L3MBTL1 block inconclusive, BAZ2B block 44.7µM, G9a inh inconclusive (no result: JMJD2A Tudor inh, HP1b chromo inh)
CCCCn1c(=N)n(CCCOc2ccc(F)cc2)c2ccccc21	none (no result: L3MBTL1 block)
COc1cc(/C=C2\SC(=O)N(CCN)C2=O)ccc1OS(=O)(=O)c1cc(C)ccc1C	JMJD2A Tudor inh 28µM, HP1b chromo inh inconclusive, BAZ2B block inconclusive, G9a inh 28µM (no result: L3MBTL1 block)
CC[n+]1c(C=C2C=C(C)OC(C)=C2)sc2ccccc21	none
COc1cc(/C=N/Nc2nn3cnnc3c3ccccc23)ccc1O	BAZ2B block inconclusive, G9a inh 79µM
COc1ccc2ccccc2c1C1CC(=O)N2CN(C3CCCCC3)CSC2=C1C#N (configuration not stated)	JMJD2A Tudor inh inconclusive, HP1b chromo inh inconclusive, BAZ2B block inconclusive, G9a inh 1.6µM
COCCNC(=O)c1ccc(N2CC3CC(C2)c2cccc(=O)n2C3)c(NC(=O)c2ccc(F)cc2)c1 (configuration not stated)	none (no result: L3MBTL1 block, G9a inh)
CC(=O)n1c(Cl)c(NC(=O)CCl)c2ccccc21	BAZ2B block 45µM, G9a inh inconclusive (no result: L3MBTL1 block)
COc1ccc(-c2noc(N3CCC(C(=O)N4CCN(c5cccc(OC)c5)CC4)CC3)n2)cc1	none (no result: L3MBTL1 block)
Cc1ccc(-n2nc3c(=O)n(C(C)C(=O)NCc4ccc(OC(C)C)cc4)nc(C)c3c2C)cc1 (configuration not stated)	BAZ2B block inconclusive (no result: L3MBTL1 block)
CCSc1nnc(NC(=O)c2ccccn2)s1	JMJD2A Tudor inh 8.9µM, BAZ2B block 6.3µM, G9a inh inconclusive
O=C(CCN1C(=O)/C(=C/c2cccs2)SC1=S)Nc1cccc(O)c1	JMJD2A Tudor inh inconclusive (no result: L3MBTL1 block)
COc1ccc(CSc2nnc(N)s2)cc1F	G9a inh 45µM
CCCCC[n+]1cccc2c3ccccc3ccc21	JMJD2A Tudor inh inconclusive, G9a inh 50µM (no result: L3MBTL1 block)
CN(C)c1ccc(NC(=O)Cn2cc3c(n2)CCCC3)cc1	JMJD2A Tudor inh 50µM, HP1b chromo inh inconclusive, BAZ2B block 40µM, G9a inh 28µM
